Shown is part of a subset that was picked to be rich in hits.
Ba CapD inh – CapD enzyme inhibition; purified CapD enzyme, fluorescence intensity read-out; stronger effect = lower value; z-score (concentration not given with the values); 140,000 compounds, 0.23% hits; AID 492967; in the data active = z-score mostly below about -2.9, no sharp cut-off; inactive = mostly above about -1.9
* hit, by the source's call; i = inactive; ! = not confirmed by another sample.

SMILES	Ba CapD inh
O=C(Nc1c(C(=O)N2CCOCC2)oc2ccccc12)c1cccs1	-3.6*
CC(C)(C)n1nc2c(c1NC(=O)c1ccc(S(=O)(=O)N3CCOCC3)cc1)CS(=O)(=O)C2	-0.17
CN(C)/C=C/C(=O)c1cc(-c2ccccc2)no1	-3.7
COC(=O)NC1Sc2ccccc2N=C1c1ccccc1 (stereo unspecified)	-1.1
O=C1OC(c2ccco2)=N/C1=C\c1ccc(Br)cc1	i
CCOC(=O)C1=C(C)NC2=C(C(=O)CC(c3ccc(OC)c(OC)c3)C2)C1c1ccc(OC)cc1OC (stereo unspecified)	6
Cc1cccc(/C=C2\Sc3ccc(C(=O)NCCC(C)C)cc3N(C)C2=O)c1	-0.41
Cc1cc(C)c(C=C2C(=O)CCCC2=O)[nH]1	-7.6*
CCCc1cc2c(=O)c(-c3ccc4c(c3)OCCO4)c(C(F)(F)F)oc2c(C=[N+](C)C)c1O	-1.5
Cn1cccc1/C=C1\SC(=S)NC1=O	-4.3*
CCCc1c(C(=O)O/N=C/c2ccc(C#N)cc2)cnn1-c1ccccc1	-0.13
CC(=O)c1ccc(N2CCN(C(=O)CCCCCn3c(=S)[nH]c4ccc(Br)cc4c3=O)CC2)cc1	-0.72
CC(CCCC(C)(C)O)CC1OCC(C)O1 (stereo unspecified)	-0.07
CN(C)c1ccc(/C=C2/SC(=Nc3ccccc3Cl)NC2=O)cc1	-0.48
CCOc1ccc(C2Oc3nc(SC)nnc3-c3ccccc3N2C(=O)CC)cc1 (stereo unspecified)	-1.2
Cc1ccc(C)n1-c1ccccc1C1C=NNC1=O (stereo unspecified)	-4.1*
COC(=O)c1noc(-c2ccccc2)n1	0.025
COc1cc2[nH]c(=S)nc(Nc3ccc(NC(C)=O)cc3)c2cc1OC	2.8
CCOc1cc2c(cc1OCC)C1C(C(=O)N3CCCCC3)c3ccccc3C(=O)N1CC2 (stereo unspecified)	-5.9*
C=CCOc1ccc(CN2CCN(C(=O)CNC(=O)c3ccco3)CC2)cc1	0.55
O=C1CSC(=S)N1/N=C/c1cccnc1	-4*
CC1=NN(c2ccc(C(=O)NCc3ccc(N(C)C)cc3)cc2)C(=O)C1	-1.1
CN(CC1CC=CCC1)CC(O)c1ccccc1 (stereo unspecified)	-0.095
O=C(O)c1ccc(NC(=O)c2ccc3c(c2)C(=O)N(Cc2ccco2)C3=O)cc1	-7.6*
CN(C)C1(c2nnnn2CCOC(=O)Nc2ccc(Cl)cc2)CCCC1	-0.24
SMILES	Ba CapD inh
Cc1cc(=O)oc(C)c1C(=O)NCCCN1CCN(c2ccc(F)cc2)CC1	-0.7
CSC(=CC(=O)c1ccco1)SC	-2.2
COc1ccccc1C(=O)ON1C(=O)CCC1=O	-5.5*
CCOC(=O)CCc1n[nH]c(=O)[nH]c1=O	-0.035
O=C1/C(=C\c2ccsc2)CC/C1=C/c1ccsc1	-0.21
CCOc1ccc(N(CC)C(=O)C2CCCN(S(=O)(=O)c3cccc4nsnc34)C2)cc1 (stereo unspecified)	-0.72
CC(C)(C)n1cnc2cc(NCc3ccccc3O)ccc21	36
Cc1cc2c(cc1S(=O)(=O)NC1CCCCCCC1)OCC(=O)N2	-1.1
CCOC(=O)c1c(NC(=O)C(C)Sc2nnc(CNC(=O)c3cc(OC)cc(OC)c3)n2C)sc2c1CCCC2 (stereo unspecified)	-0.43
Cc1cc(/C=C2\C(=O)NC(=S)N(c3ccc(F)cc3)C2=O)c(C)n1-c1ccccc1	-0.46
O=C(O)/C=C\C(=O)N1CCN(c2cccc3[nH]ccc23)CC1	-0.52
O=C(O)c1cccc2cccc(I)c12	3
O=C(N=Nc1c(O)[nH]c2ccccc12)C(O)c1ccccc1 (stereo unspecified)	-2.2
O=P(CCCCOc1ccccc1CP(=O)(c1ccccc1)c1ccccc1)(c1ccccc1)c1ccccc1	3.4
O=C1CC(=O)c2ccc3c4c(ccc1c24)C(=O)CC3=O	-5.1*
COc1ccc2cc(C(=O)Nc3ccc(Cl)cc3)c(=Nc3ccc(C(=O)O)cc3)oc2c1	0.62
O=C(c1ccc2c(c1)OCO2)c1cc2ccc(O)cc2oc1=O	-3.9
CC(C)NC(=O)c1cc2sccc2nc1C(F)(F)F	-0.33
CC(C)(C)c1ccc(Oc2ccc3noc4c3c2C(=O)c2ccccc2-4)cc1	-1.2
O=C(O)c1ccc(Nc2nccc(Nc3ccccc3C(=O)O)n2)cc1	13
Oc1ccc2cc(-c3nc(-c4ccc(Cl)cc4)cs3)c(=Nc3ccccc3)oc2c1	-0.35
O=C(O)c1ccc2c(c1)C1C=CCC1C(c1cccc3ccccc13)N2 (stereo unspecified)	-0.62
O=C1OCCN1/N=C/c1ccc([N+](=O)[O-])o1	-0.03
CCc1ccccc1N(C)S(=O)(=O)c1c(C)noc1/C=C/N1CCOCC1	-3.4
COc1cc(NS(=O)(=O)c2ccc3c(c2)CCN3C(=O)CCC(=O)O)c(C(=O)O)cc1OC	-4.3*
SMILES	Ba CapD inh
COc1ccc(N/C(C)=C/C(=O)c2ccccc2)cc1	-1.1
Cc1ccc(C)n1-c1ccc(C(=O)O)cc1O	-9*
O=C(Cn1cnc(S(=O)(=O)N2CCc3ccccc32)c1)NCc1ccccc1	-0.85
CC1=NN(c2ccccc2)C(=O)C1	-0.89
Cc1nn(-c2ccccc2)nc1C(=O)N1CCCc2ccccc21	-0.86
CCc1ccc(S(=O)(=O)N(C(=O)c2ccc(C)cc2)c2ccc3oc(C)c(C(C)=O)c3c2)cc1	-0.34
CC(C)(C#Cc1cncnc1)OC(=O)Nc1ccc(Cl)cc1	0.93
O=C(Cn1cnc2sc3c(c2c1=O)CCCC3)NCC(=O)N1CCN(c2cccc(Cl)c2)CC1	-0.43
CC(=O)OCc1c(C(F)(F)F)nn(C)c1S(=O)(=O)c1ccc(Cl)cc1	0.35
CCOC(=O)c1sc2nc(C)nc(N3CCc4ccccc4C3)c2c1C	3.2
C=CCn1c(O)c(C=Nc2ccccc2)sc1=S	-2.7
CCOC(=O)c1[nH]c(=O)[nH]c1COC(=O)CNC(=O)c1ccccc1	-6.1*
CCCN1CCC(NC(C)CCCC(C)(C)O)CC1 (stereo unspecified)	-0.4
Cc1cc(N2C(=O)NC(=O)/C(=C\C=C\c3ccco3)C2=O)ccc1Br	-0.89
COc1ccc(/C=C2\SC(=S)N(C(CC(=O)O)C(=O)O)C2=O)cc1 (stereo unspecified)	-3
CC(=O)Nc1ccc([N+](=O)[O-])cc1	-1.6
COC(=O)c1cccc(N2C(=O)/C(=C\c3cccnc3)SC2=S)c1	-0.35
O=c1[nH]c(-c2ccc(F)cc2)nc2c1sc(=S)n2-c1ccccc1	-0.26
Cc1cc(/C=C2\C(=O)NC(=S)N(c3cccc(Cl)c3)C2=O)c(C)n1-c1cc(C(=O)O)cc(C(=O)O)c1	-5.9*
Cc1ccc(C(=O)O)c(=O)[nH]1	20
Cc1ccc(S(=O)(=O)N/N=C/c2ccc3c(c2)n(C)c(=O)n3C)cc1	-0.57
COc1cccc(CC(=O)OCC(=O)c2cccc(Cl)c2)c1	-0.49
O=C(c1c(F)cccc1F)N1CCN(C(=O)c2c(F)cccc2F)CC1	-0.43
O=C(CCC(=O)Nc1nc(-c2cc3ccccc3oc2=O)cs1)NCc1ccco1	9.7
O=c1[nH]cnc2c1sc(=S)n2-c1ccccc1	-5.4*!
SMILES	Ba CapD inh
COCC(=O)Nc1ccc(-c2cn3cccnc3n2)cc1	-0.005
CN(C)/C=C/C=C1\N=C(c2ccccc2)OC1=O	-7*
CCc1[nH]c(=S)[nH]c(=O)c1C#N	-6.5*
Cc1nc(C(=O)Nc2cccc(Cl)c2)nn1-c1cc(Cl)cc(Cl)c1	0.49
O=C(O)C1CC=CCC1C(=O)N1CCOCC1 (stereo unspecified)	-0.62
CC(c1ccccc1)C1Nc2ccccc2C(=O)N1c1ccccc1 (stereo unspecified)	15
N#CC1=C(N)Oc2cc(O)ccc2C1c1ccccc1 (stereo unspecified)	0.16
Fc1ccc(Nc2nc3nonc3nc2Nc2ccc(F)cc2F)c(F)c1	-1.2
Cc1ccc(NC(=O)CC2Sc3ccccc3NC2=O)cc1 (stereo unspecified)	0.57

High-throughput results deposited in PubChem by ICCB-Longwood Screening Facility, Harvard Medical School.
